Test results as given in PubChem BioAssay (EPA / NIEHS).
Active and inactive are the calls of the source. The calls were made as follows: active = hit-call score of the fitted dose curve at least 0.9, where 1 is the maximum; inactive = score below 0.9.

Key:
[1] = ATG_M_61_CIS: Attagene CIS-FACTORIAL HepG2 Assay for M61 Transcription Factor (Internal Marker) (AID 2282937); conditions: HepG2 Attagene CIS-FACTORIAL M61 internal marker reporter; actives raise or lower the signal
How it was run: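 Readout is reporter mRNA by RT-PCR, fluorescent primer extension and capillary electrophoresis, with gain or loss fitted relative to DMSO. Transfected HepG2 cells carrying endogenous-TF-driven cis reporters were exposed to chemicals for 24 hours.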

[2] = ATG_EGR_CIS: Attagene CIS-FACTORIAL HepG2 Assay for human Early Growth Response 1 (EGR1) (AID 2282938); conditions: HepG2 Attagene CIS-FACTORIAL EGR reporter mRNA; actives raise or lower the signal
How it was run: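 After 24 h compound exposure, RNA from reporter-transfected HepG2 cells was reverse-transcribed, PCR-amplified, fluorescently labelled and resolved by capillary electrophoresis. EGR1 reporter transcript changes, up or down, were fitted against DMSO, reflecting endogenous transcription-factor activity.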

[3] = ATG_M_19_CIS: Attagene CIS-FACTORIAL HepG2 Assay for M19 Transcription Factor (Internal Marker) (AID 2282939); conditions: HepG2 Attagene CIS-FACTORIAL M19 internal marker reporter; actives raise or lower the signal
How it was run: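 Following a 24 h exposure, RNA from transfected HepG2 cells was reverse-transcribed, PCR-amplified with reporter-specific primers, end-labelled with 6-FAM and HpaI-digested before capillary separation. Values represent gain or loss versus DMSO.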

[4] = ATG_Ets_CIS: Attagene CIS-FACTORIAL HepG2 Assay for human Erythroblast Transformation Specific (ETS) (AID 2282941); conditions: HepG2 ETS cis-reporter transcription; AC50: actives raise or lower the signal unless noted; outcome: actives raise or lower the signal unless noted
How it was run: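 HepG2 cells transiently transfected with cis-promoter reporter transcription units were dosed for 24 h; reporter mRNA was measured by RT-PCR, 6-FAM primer extension, HpaI digestion and capillary electrophoresis, with bidirectional fitting against DMSO baseline.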

[5] = target: Hepatocyte nuclear factor 3-beta (Homo sapiens) (UniProt Q9Y261); experiment: ATG_FoxA2_CIS: Attagene CIS-FACTORIAL HepG2 Assay for human Forkhead box A2 (FOXA2) (AID 2282942); conditions: HepG2 cis-reporter transcription factor activity, 24 h; actives raise or lower the signal
Sequence of Hepatocyte nuclear factor 3-beta (Homo sapiens) (Q9Y261 whole entry, looked up): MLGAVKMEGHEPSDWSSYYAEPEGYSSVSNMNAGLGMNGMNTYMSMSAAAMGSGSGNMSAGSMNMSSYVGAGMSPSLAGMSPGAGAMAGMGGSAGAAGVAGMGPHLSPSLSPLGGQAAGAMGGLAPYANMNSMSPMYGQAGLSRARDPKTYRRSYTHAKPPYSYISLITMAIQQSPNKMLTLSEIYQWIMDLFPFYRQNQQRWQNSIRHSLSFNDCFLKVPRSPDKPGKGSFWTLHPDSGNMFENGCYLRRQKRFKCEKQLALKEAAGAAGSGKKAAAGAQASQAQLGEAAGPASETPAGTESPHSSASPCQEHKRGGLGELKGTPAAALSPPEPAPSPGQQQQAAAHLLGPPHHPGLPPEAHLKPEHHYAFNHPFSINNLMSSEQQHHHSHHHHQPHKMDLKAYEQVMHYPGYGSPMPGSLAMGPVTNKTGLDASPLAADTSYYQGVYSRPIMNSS
How it was run: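 Endogenous transcription factor activity is captured via cis-element-driven reporter transcripts in transfected HepG2. Total RNA taken at 24 h post-dosing; labelled RT-PCR products resolved by capillary electrophoresis. Gain or loss fitted versus DMSO.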

[6] = ATG_FoxO_CIS: Attagene CIS-FACTORIAL HepG2 Assay for human Forkhead box O (FoxO) (AID 2282943); conditions: HepG2 Attagene cis-reporter, FoxO element, mRNA; actives raise or lower the signal
How it was run: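 HepG2 cells transiently transfected with cis-promoter-driven multiple reporter transcription units; 24 h after chemical dosing, reporter mRNA quantified by RT-PCR, fluorescent primer extension, HpaI digestion and capillary electrophoresis. Bidirectional fitting versus DMSO baseline.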

[7] = ATG_GATA_CIS: Attagene CIS-FACTORIAL HepG2 Assay for human GATA Binding Protein (AID 2282944); conditions: HepG2 GATA cis-element reporter, Attagene multiplex mRNA; actives raise or lower the signal
How it was run: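 DMSO serves as negative control and baseline for bidirectional fitting of reporter mRNA changes. HepG2 cells bearing transiently transfected cis-promoter reporters were exposed 24 h; transcripts detected via RT-PCR and capillary electrophoresis.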

[8] = ATG_GLI_CIS: Attagene CIS-FACTORIAL HepG2 Assay for human Zinc Finger Protein GLI1 (AID 2282945); conditions: HepG2, Attagene cis-factorial reporter mRNA, GLI element; actives raise or lower the signal
How it was run: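 HepG2 cells transiently transfected with cis-promoter multiplexed reporter units report endogenous transcription factor activity. After 24 h chemical exposure, reporter mRNA was quantified by RT-PCR, 6-FAM labelling, HpaI digestion and capillary electrophoresis, with bidirectional fitting against DMSO.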

[9] = target: Bile acid receptor (Homo sapiens) (UniProt Q96RI1); experiment: ATG_IR1_CIS: Attagene CIS-FACTORIAL HepG2 Assay for human Nuclear Receptor Subfamily 1 Group H Member 4 (NR1H4), IR1 submotif (AID 2282946); conditions: IR1 reporter transcription, actives raise or lower the signal
Sequence of Bile acid receptor (Homo sapiens) (Q96RI1 whole entry, looked up): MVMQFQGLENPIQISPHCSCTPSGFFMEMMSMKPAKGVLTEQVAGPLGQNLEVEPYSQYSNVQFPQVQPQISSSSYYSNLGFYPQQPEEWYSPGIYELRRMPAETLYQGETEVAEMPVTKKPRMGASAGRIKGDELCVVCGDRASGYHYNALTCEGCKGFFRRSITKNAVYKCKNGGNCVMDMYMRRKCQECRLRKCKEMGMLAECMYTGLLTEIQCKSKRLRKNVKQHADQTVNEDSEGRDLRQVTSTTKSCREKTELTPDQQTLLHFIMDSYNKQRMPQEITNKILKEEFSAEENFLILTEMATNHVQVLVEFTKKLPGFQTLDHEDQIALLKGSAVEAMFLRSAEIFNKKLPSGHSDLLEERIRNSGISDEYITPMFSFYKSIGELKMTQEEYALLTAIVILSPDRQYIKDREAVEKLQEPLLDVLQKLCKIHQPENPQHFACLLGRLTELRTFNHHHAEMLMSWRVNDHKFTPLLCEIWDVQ
How it was run: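 Transient MRTU transfection, HepG2; 24 h dosing; RNA → RT-PCR → 6-FAM primer extension → HpaI digest → capillary electrophoresis fluorescence. Gain/loss of signal fitted relative to DMSO.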

Cc1[nH]nc2c1N=C(c1ccccc1Cl)c1cc([N+](=O)[O-])ccc1N2
outcome [1]: inactive | outcome [2]: inactive | outcome [3]: inactive | outcome [4]: inactive | outcome [5]: inactive | outcome [6]: inactive | outcome [7]: inactive | outcome [8]: inactive | AC50 [9]: 2.08 µM (active)

CC(C)[C@@H]1CC[C@@H](C)C[C@H]1O
outcome [1]: inactive | outcome [2]: inactive | outcome [3]: inactive | outcome [4]: inactive | outcome [5]: inactive | outcome [6]: inactive | outcome [7]: inactive | outcome [8]: inactive | outcome [9]: inactive

CCCCCCCCCCCCOC(=O)c1cc(O)c(O)c(O)c1
outcome [1]: inactive | outcome [2]: inactive | outcome [3]: inactive | outcome [4]: inactive | outcome [5]: inactive | outcome [6]: inactive | outcome [7]: inactive | outcome [8]: inactive | outcome [9]: inactive

Cc1ccc(C(=O)c2ccccc2)cc1
outcome [1]: inactive | outcome [2]: inactive | outcome [3]: inactive | outcome [4]: inactive | outcome [5]: inactive | outcome [6]: inactive | outcome [7]: inactive | outcome [8]: inactive | outcome [9]: inactive

NC(C(F)(F)F)C(F)(F)F
outcome [1]: inactive | outcome [2]: inactive | outcome [3]: inactive | outcome [4]: inactive | outcome [6]: inactive | outcome [7]: inactive | outcome [8]: inactive | outcome [9]: inactive

O=S(=O)(O)c1ccccc1
outcome [1]: inactive | outcome [2]: inactive | outcome [3]: inactive | outcome [4]: inactive | outcome [6]: inactive | outcome [7]: inactive | outcome [8]: inactive | outcome [9]: inactive

OCC(CO)(CBr)CBr
outcome [1]: inactive | outcome [2]: inactive | outcome [3]: inactive | outcome [4]: inactive | outcome [6]: inactive | outcome [7]: inactive | outcome [8]: inactive | outcome [9]: inactive

C=CC(F)(F)C(F)(F)C(F)(F)C(F)(F)F
outcome [1]: inactive | outcome [2]: inactive | outcome [3]: inactive | outcome [4]: inactive | outcome [5]: inactive | outcome [6]: inactive | outcome [7]: inactive | outcome [8]: inactive | outcome [9]: inactive

NCc1cccc(CN)c1
outcome [1]: inactive | outcome [2]: inactive | outcome [3]: inactive | outcome [4]: inactive | outcome [5]: inactive | outcome [6]: inactive | outcome [7]: inactive | outcome [8]: inactive | outcome [9]: inactive

FC(F)(F)C(F)(F)C(F)(F)C(F)(F)I
outcome [1]: inactive | outcome [2]: inactive | outcome [3]: inactive | outcome [4]: inactive | outcome [5]: inactive | outcome [6]: inactive | outcome [7]: inactive | outcome [8]: inactive | outcome [9]: inactive

O=C(O)c1cccc(C(=O)O)n1
outcome [1]: inactive | outcome [2]: inactive | outcome [3]: inactive | outcome [4]: inactive | outcome [5]: inactive | outcome [6]: inactive | outcome [7]: inactive | outcome [8]: inactive | outcome [9]: inactive

CCCCCCOC(=O)c1ccc(O)cc1
outcome [1]: inactive | AC50 [2]: 52.2 µM (active) | outcome [3]: inactive | AC50 [4]: 54.1 µM (active) | outcome [5]: inactive | outcome [6]: inactive | outcome [7]: inactive | AC50 [8]: 60.3 µM (active) | AC50 [9]: 47.5 µM (active)

C/C=C/C(=O)C1=C(C)CCCC1(C)C
outcome [1]: inactive | AC50 [2]: 55.4 µM (active) | outcome [3]: inactive | outcome [4]: inactive | outcome [5]: inactive | AC50 [6]: 138 µM (active) | outcome [7]: inactive | AC50 [8]: 69.7 µM (active) | AC50 [9]: 43.9 µM (active)

Oc1cccc2c(O)cccc12
outcome [1]: inactive | outcome [2]: inactive | outcome [3]: inactive | outcome [4]: inactive | outcome [6]: inactive | outcome [7]: inactive | outcome [8]: inactive

Oc1ccc(Cc2ccccc2O)cc1
outcome [1]: inactive | outcome [2]: inactive | outcome [3]: inactive | outcome [4]: inactive | outcome [6]: inactive | outcome [7]: inactive | outcome [8]: inactive | outcome [9]: inactive

Nc1ccn([C@@H]2O[C@H](CO)[C@@H](O)C2O)c(=O)n1 (some centres undefined)
outcome [1]: inactive | outcome [2]: inactive | outcome [3]: inactive | outcome [4]: inactive | outcome [5]: inactive | outcome [6]: inactive | outcome [7]: inactive | outcome [8]: inactive | outcome [9]: inactive

CC1CCC(C(=O)O)CC1 (centres undefined)
outcome [1]: inactive | outcome [2]: inactive | outcome [3]: inactive | outcome [4]: inactive | outcome [6]: inactive | outcome [7]: inactive | outcome [8]: inactive | outcome [9]: inactive

FC(F)(F)C1(F)C(F)(F)C(F)(F)C(F)(F)C(F)(C(F)(F)F)C1(F)F (centres undefined)
outcome [1]: inactive | outcome [2]: inactive | outcome [3]: inactive | outcome [4]: inactive | outcome [6]: inactive | outcome [7]: inactive | outcome [8]: inactive | outcome [9]: inactive

CC(C)(c1ccc(Oc2ccc(N)cc2)cc1)c1ccc(Oc2ccc(N)cc2)cc1
outcome [1]: inactive | outcome [2]: inactive | outcome [3]: inactive | outcome [4]: inactive | outcome [5]: inactive | outcome [6]: inactive | outcome [7]: inactive | outcome [8]: inactive | outcome [9]: inactive

CCN(CC)CC
outcome [1]: inactive | outcome [2]: inactive | outcome [3]: inactive | outcome [4]: inactive | outcome [5]: inactive | outcome [6]: inactive | outcome [7]: inactive | outcome [8]: inactive | outcome [9]: inactive

Cc1cc(Cc2cc(C)cc(C(C)(C)C)c2O)c(O)c(C(C)(C)C)c1
outcome [1]: inactive | AC50 [2]: 100 µM (active) | outcome [3]: inactive | AC50 [4]: 79.4 µM (active) | AC50 [6]: 51.4 µM (active) | outcome [7]: inactive | AC50 [8]: 165 µM (active) | AC50 [9]: 169 µM (active)

CC(=O)Nc1ccc(O)cc1
outcome [1]: inactive | outcome [2]: inactive | outcome [3]: inactive | outcome [4]: inactive | outcome [6]: inactive | outcome [7]: inactive | outcome [8]: inactive

CCCCCCCCCCCC(=O)O
outcome [1]: inactive | outcome [2]: inactive | outcome [3]: inactive | outcome [4]: inactive | outcome [6]: inactive | outcome [7]: inactive | outcome [8]: inactive

CCN(CCC#N)c1ccccc1
outcome [1]: inactive | outcome [2]: inactive | outcome [3]: inactive | outcome [4]: inactive | outcome [5]: inactive | outcome [6]: inactive | outcome [7]: inactive | outcome [8]: inactive | outcome [9]: inactive

CCCCCCCCCC=CCC1CC(=O)OC1=O (centres undefined)
outcome [1]: inactive | outcome [2]: inactive | outcome [3]: inactive | outcome [4]: inactive | outcome [5]: inactive | outcome [6]: inactive | outcome [7]: inactive | outcome [8]: inactive | outcome [9]: inactive

Clc1ccc(Nc2nnc(Cc3ccncc3)c3ccccc23)cc1
outcome [1]: inactive | AC50 [2]: 16 µM (active) | outcome [3]: inactive | outcome [4]: inactive | outcome [6]: inactive | outcome [7]: inactive | outcome [8]: inactive | outcome [9]: inactive

COC(=O)C(F)(F)C(F)(F)C(F)(F)C(F)(F)C(F)(F)F
outcome [1]: inactive | outcome [2]: inactive | outcome [3]: inactive | outcome [4]: inactive | outcome [5]: inactive | outcome [6]: inactive | outcome [7]: inactive | outcome [8]: inactive | outcome [9]: inactive

C[C@]12CC[C@@H]3c4ccc(O)cc4CC[C@H]3[C@@H]1C[C@@H](O)[C@@H]2O
outcome [1]: inactive | outcome [2]: inactive | outcome [3]: inactive | outcome [4]: inactive | outcome [6]: inactive | outcome [7]: inactive | outcome [8]: inactive

CCO[Si](C)(C)OCC
outcome [1]: inactive | outcome [2]: inactive | outcome [3]: inactive | outcome [4]: inactive | outcome [5]: inactive | outcome [6]: inactive | outcome [7]: inactive | outcome [8]: inactive | outcome [9]: inactive

O=C1C=CC(=O)N1c1cccc(N2C(=O)C=CC2=O)c1
outcome [1]: inactive | outcome [2]: inactive | outcome [3]: inactive | outcome [4]: inactive | outcome [5]: inactive | outcome [6]: inactive | outcome [7]: inactive | outcome [8]: inactive | outcome [9]: inactive

Oc1c(Cl)cc(Cl)cc1Sc1cc(Cl)cc(Cl)c1O
outcome [1]: inactive | outcome [2]: inactive | outcome [3]: inactive | outcome [4]: inactive | outcome [5]: inactive | outcome [6]: inactive | outcome [7]: inactive | outcome [8]: inactive | outcome [9]: inactive

CCCCC(CC)C(=O)O (centres undefined)
outcome [1]: inactive | outcome [2]: inactive | outcome [3]: inactive | outcome [4]: inactive | outcome [6]: inactive | outcome [7]: inactive | outcome [8]: inactive

C[C@]12CC[C@@H]3c4ccc(O)cc4CC[C@H]3[C@@H]1CC[C@@H]2OC(=O)CCC1CCCC1
outcome [1]: inactive | outcome [2]: inactive | outcome [3]: inactive | outcome [4]: inactive | outcome [5]: inactive | AC50 [6]: 177 µM (active) | outcome [7]: inactive | AC50 [8]: 100 µM (active) | outcome [9]: inactive
